In PubChem BioAssay AID2289 (National Center for Advancing Translational Sciences (NCATS), 2010):
Screen size: about 340,000 compounds; about 3,300 (0.97%) were called active. Roughly 9% stayed inconclusive and do not appear here. Calls follow the shape of the dose curve; as a rule, active = well fitted inhibition curve with a large enough effect; inconclusive = small, poorly fitted or top-dose-only effect, or effect the other way; inactive = flat fitted curve, though single readings scatter. The list shows a part of the results.

Test: qHTS Assay for Modulators of miRNAs and/or Inhibitors of miR-21; also: nearly all actives have a fitted effect of over 55% in size
Settings: HeLa miR-21-FLuc reporter, luciferase luminescence, 48 h; actives lower the signal
Summary of the method: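 HeLa cells stably expressing CMV-driven firefly luciferase with a downstream miR-21 binding sequence, endogenously expressing miR-21, were treated with titrations (up to about 40uM final) for 48 hours at 37 degree Celsius. Luciferase luminescence was read after lysis.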
Potency is read from the fitted curve at half-maximal effect.

Potency, active:
Cc1ccc2oc(-c3ccc(C)c(NC(=S)NC(=O)c4cccs4)c3)nc2c1 0.521 µM
Cc1ccc(-n2c(C)c(C)c3c(NCCO)ncnc32)cc1 13.1 µM
Cc1ccc(Nc2nc(N)nc(CSc3nnc(C)s3)n2)cc1 7.36 µM
Cc1ccc(N/C=C/C(=O)c2ccc(C)cc2)cc1 2.33 µM
COc1cc2c(cc1NC(=O)Cc1ccc(C)cc1)oc1ccccc12 9.27 µM
O=[N+]([O-])c1cccc2ccc(/C=C/c3ccc(F)cc3)nc12 7.36 µM
Clc1ccc2nc(N3CCN(c4ccccc4)CC3)sc2c1 0.464 µM
C(=N\Nc1cc(N2CCCCC2)ncn1)/c1ccco1 2.93 µM
Cc1ccc2oc(-c3cccc(NC(=S)NC(=O)c4cccs4)c3)nc2c1 4.14 µM
Cc1cccc(NC(=O)C2Cc3ccccc3O/C2=N\O)c1 (centres undefined) 14.7 µM
CCC(=O)Nc1nnc(/C=C/c2ccc(OC)cc2)s1 11.7 µM
COc1ccc2c(c1)CC/C(=C\c1ccc(C)o1)C2=O 2.93 µM
COc1ccc(CCc2nnc(CCC(=O)NCc3cc(C(C)C)no3)o2)cc1 14.7 µM
O=c1cccccc1NN=C1CCCCC1 11.7 µM
COc1ccc(OCC(=O)Nc2ccc(-c3nc4cc(Cl)ccc4o3)cc2)cc1 2.93 µM
C=CCNC(=S)NNC(=O)COc1ccc2cc(Br)ccc2c1 7.36 µM
CN1CCN(c2ccc(NC(=O)c3sc4ccccc4c3Cl)cc2)CC1 1.17 µM
C/C(=N\NC(=O)c1cccc(N/N=C(\C)c2ccco2)c1)c1ccco1 6.56 µM
COc1cccc(C2(O)CC(C(F)(F)F)=NN2C(=O)c2ccccn2)c1 (centres undefined) 13.1 µM
N/C(=N\NC(=O)Nc1ccccc1)c1ccccn1 2.61 µM
Clc1ccc(-c2cn3nc4c(nc3n2)CCCC4)cc1 0.117 µM
CCc1ccc(C2=NN(C(C)=O)C(c3ccco3)C2)cc1 (centres undefined) 2.33 µM
O=S1(=O)CCN2C(=N1)Sc1c2ccc2c1CCCC2 13.1 µM
CCOC(=O)c1ccc2c(c1)nc(-c1ccccn1)n2CC 1.65 µM
CCOC(=O)c1c(C)[nH]c(N=Nc2ccc(OC)cc2)c1C 2.93 µM
Cc1c(C(=O)N(CCO)Cc2ccccc2)oc2c(F)cccc12 13.1 µM
N/C(=N\OC(=O)Cc1cccs1)c1ccc(Br)cc1 16.5 µM
CSc1nc(N)n2nc(-c3ccc(Cl)cc3)cc2n1 0.826 µM
C/C(=N\Nc1nc(-c2ccccc2)cs1)c1cccs1 8.26 µM
COc1cc(SC)ccc1C(=O)Nc1ccc2c(c1)CCC2 1.31 µM
CCc1ccc(CNc2ccc3c(c2)ncn3C(C)(C)C)cc1 5.85 µM
COC(=O)Nc1ccc2c(c1)ncn2C1CCCCC1 18.5 µM
O=C(NN=C1CCCC1)c1cccs1 1.65 µM
COc1ccc(-n2cnc3cc(N)ccc32)cc1 14.7 µM
C/C(=N\Nc1cccc(C(=O)O)c1)c1ccc(Cl)s1 6.56 µM
CN1N=C(C(=O)N2CCc3c([nH]c4ccccc34)C2c2ccccc2Cl)CCC1=O (centres undefined) 10.4 µM
c1ccc(CSc2nnc3ccc(-c4cccs4)nn23)nc1 7.36 µM
Cc1ccc2nc(-c3ccc(SCC(=O)Nc4nc(C)cs4)nc3)[nH]c2c1 1.47 µM
O=[N+]([O-])c1ccccc1/C=C/c1ccc2ccccc2n1 1.31 µM
CC(=O)c1sc(N/N=C\c2ccc(C)cc2)nc1C 3.29 µM
CC(=O)c1ccc(NC(=O)c2cc(Cl)sc2Cl)cc1 1.47 µM
Cc1ccc(C(=O)COC(=O)c2cccs2)cc1 3.29 µM
Cc1cc(C(=O)CSc2ccc3c(c2)OCCO3)c(C)n1C1CC1 7.36 µM
COc1ccc(/C=C/C=C2\NC(=S)NC2=O)cc1 14.7 µM
Cc1ccc(/C=N/Nc2ncc(Cl)cc2Cl)s1 3.69 µM
CCn1c(COc2ccccc2C)nc2ccccc21 9.27 µM
CCc1ccc2[nH]c(C(=O)Nc3ccc(Br)c(C)n3)cc2c1 1.65 µM
CCOC(=O)c1sc(-c2ccc(OC)cc2)cc1N 0.927 µM
O=C1c2ccccc2NC(c2ccccc2O)N1c1ccc(F)cc1 (centres undefined) 2.93 µM
Cc1cccc(OCCCn2c(=O)sc3ccccc32)c1 14.7 µM
COc1cc(/C=C/c2nc3ccccc3s2)cc(OC)c1O 13.1 µM
O=C(N=C1c2ccccc2CN1c1cccc(Cl)c1)c1cccnc1 4.65 µM
CCOc1ccc2c(c1)c(N=Nc1cccc(C(=O)O)c1)c(O)n2C 6.56 µM
N#Cc1ccccc1CSc1nnc(-c2ccc(Br)cc2)o1 0.414 µM
COc1ccc(CNC(=S)N/N=C(/C)c2ccccc2)cc1 11.7 µM
COc1ccc(/C=N/Nc2ccccn2)cc1O 7.36 µM
O=C(NC1CCCCC1)c1ccc(-c2cccc([N+](=O)[O-])c2)o1 1.31 µM
COc1ccc(Br)c(-c2nnc(CS(=O)(=O)c3ccccc3)o2)c1 14.7 µM
O=C(OCc1nc2ccccc2s1)c1ccco1 7.36 µM
CCN(CC)c1ccc(N=Nc2nn(C)c(C)c2[N+](=O)[O-])cc1 0.736 µM
COC(=O)c1c(C)[nH]c(C(=O)OCc2ccc(F)cc2)c1C 2.07 µM
Cn1c2ccccc2c(=O)c2ccc(-c3ccc4c(c3)OCO4)cc21 1.04 µM
O=c1c2ccccc2nc2sc3ccccc3n12 6.56 µM
COCCCNC(=O)c1ccc(NC(=O)c2nsc3ccccc23)cc1 3.69 µM
CNc1ccccc1C(=O)OCC(=O)c1ccccc1 16.5 µM
COc1ccc(/C(C)=N/Nc2cccc(C(=O)O)c2)cc1OC 10.4 µM
C=CCN=c1scc(C)n1/N=C/c1ccc(O)c(O)c1 11.7 µM
O=[N+]([O-])c1ccccc1/C=N/OCc1ccccc1 14.7 µM
CCn1c(/C=C/c2c[nH]c3ccccc23)nc2ccccc2c1=O 0.414 µM
O=c1c2cc(-c3ccccc3)sc2nc2n1N=C(c1cccs1)CS2 0.414 µM
Cn1c(-c2ccc3nc(N)sc3c2)nc2cc(N)ccc21 18.5 µM
Cc1ccc(N/C=C/C(=O)c2ccccc2)cc1Br 0.369 µM
COc1ccc(-c2cc3nc(C)cc(C)n3n2)cc1 3.29 µM
Cc1ccc(CSc2ccc(-c3ccco3)nn2)cc1 6.56 µM
CNc1nc(-c2ccc3c(c2)CCN3C(=O)c2ccccc2C)cs1 4.65 µM
CCn1c(C)nc2cc(C(=O)NNC(=S)Nc3ccc(F)cc3)ccc21 8.26 µM
Cc1scc(C(=O)N/N=C/c2ccc(Cl)s2)c1C 1.65 µM
COc1ccc(NC(=O)n2ncc3cc(Cl)ccc32)cc1OC 8.26 µM
Cc1cc(N/N=C/c2ccncc2)nc2ccccc12 5.85 µM
CN(C)CCCNc1cc(C(C)(C)C)nc2c(-c3ccccc3)cnn12 2.93 µM
O=c1[nH]n(CC2COC3(CCCCC3)O2)c(=O)c2ccccc12 (centres undefined) 16.5 µM
COc1cc(Cl)ccc1OCc1cc(C(=O)N2C[C@H]3CC[C@H]2C3)no1 5.21 µM
COc1ccc2cc3cc(C(=O)N4CCCC(C)C4)oc3nc2c1 (centres undefined) 1.04 µM
CC(=O)c1cccc(OCc2cc(C(=O)N3C[C@H]4CC[C@H]3C4)no2)c1 5.21 µM
COc1ccc(Cn2c(C3CC3)nc3ccc(NC(=O)C4CC4)cc3c2=O)cc1 1.47 µM
CN(/N=C/c1ccc2c(c1)OCO2)c1ccccc1 6.56 µM
COc1ccc(NC(=O)c2ccc(C)cc2)c(OC)c1 5.85 µM
COc1ccc(-c2noc(-c3cccc(OC)c3OC)n2)cc1OC 2.93 µM
CCOc1ccc(N2Nc3n[nH]c(N)c3N2)cc1 16.5 µM
CCN(CC)CCCNC(=S)Nc1ccc(Br)cc1 2.93 µM
COc1ccc(N/C=C\C(=O)c2ccc(C)cc2)cc1OC 14.7 µM
COc1ccccc1NC(=O)c1ccc2[nH]c(C)c(C)c2c1 5.21 µM
COc1cc(SC)ccc1C(=O)Nc1ccc2ncccc2c1 0.369 µM
Cc1ccc(Cn2cnc3nc4c(cc3c2=O)CC(C)CC4)cc1 (centres undefined) 4.65 µM
N#Cc1cc2cc3c(cc2nc1SCC(=O)N1CCOCC1)OCO3 0.656 µM
Cc1cccc(NC(=O)C(=O)NCCCc2ccccc2)c1 16.5 µM
O=C(Nc1cc2c(cc1Br)OCCCO2)c1ccccc1 2.33 µM
Cc1cc2sc3nc(=O)n(-c4ccccc4)c(=O)n3c2cc1C 4.14 µM
CCCOc1ccccc1/C=C(\C#N)C(=O)Nc1cccnc1 8.26 µM
COC(=O)c1ccc(COc2ccccc2/C=C(\C#N)C(=O)Nc2ccc(C)cc2)cc1 7.36 µM
Cc1cc(/C=C(\C#N)C(=O)Nc2ccccc2)c(C)n1-c1cccnc1 1.65 µM
COc1ccc(N=Nc2c(C)[nH][nH]c2=O)cc1 10.4 µM
COc1ccc(N=Nc2c(C)n[nH]c2C)cc1 10.4 µM
CCOC(=O)c1ccc2[nH]c3c(c2c1)CCCC3NC=O (centres undefined) 16.5 µM
